Experimental data taken from article PMC5540273 (PLoS ONE, 2017).

System: CAMK1B
Conditions: concentration: 1 μM,replicates: in singlicate; n = 1
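Further: KINOMEscan kinase panel screen.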

Row | Structure (SMILES) | %Inh
1 | Cc1cccc2c(-c3ccncc3)c(-c3ccc(F)cc3)nn12.Cl [GW461487] | 0%
2 | N#Cc1cccc(C(=O)NC2CCN(c3ccnc(Nc4ccc(F)cc4)n3)C2)c1 (stereo not shown) [GSK1379708] | 0%
3 | Cc1n[nH]c2cc(Nc3ccnc(Nc4cccc(CN5CCOCC5)c4)n3)ccc12 [GW682569] | 37%
4 | Cn1cc(-c2cccc3c(N)c(C(N)=O)nnc23)cn1 | 0%
5 | Nc1nccc(-c2ccc3c(N)n[nH]c3c2)n1 [GSK1034945] | 10%
6 | C[C@@H]1CNc2c(sc3ccc4nc(-c5ccc(O)cc5)ccc4c23)C(=O)N1 | 13%
7 | COc1cccc(C2=C(Nc3cccc(Cl)c3)C(=O)NC2=O)c1 [SB-341556] | 29%
8 | CCn1c(-c2nonc2N)nc2cncc(Br)c21 [SB-738004] | 34%
9 | COc1cc2c(Nc3ccc(NC(=O)c4ccccc4)cc3)ncnc2cc1OCCCN1CCOCC1 [GSK301329] | 9%
10 | O=C1NCCc2[nH]c(-c3ccncc3)cc21 | 1%
11 | Cc1ccc(Nc2ccnc(Nc3ccc4c(c3)CS(=O)(=O)C4)n2)cc1O.Cl [GW579362] | 31%
12 | O=C(Nc1n[nH]c2cc(-c3ccco3)ccc12)C1CC1 [SB-737447] | 0%
13 | CN(c1cccc(CNc2nc(Nc3ccc4c(c3)CC(=O)N4)ncc2C(F)(F)F)c1)S(C)(=O)=O | 9%
14 | Cc1ccc(C(=O)Nc2ccc(Oc3ccc4nc(NC(=O)C5CC5)cn4c3)c(F)c2)c(=O)n1-c1ccccc1 | 0%
15 | COC(=O)c1cccc(NC(=O)NC2CCN(c3ccnc(NCc4ccc(F)cc4)n3)CC2)c1 [GSK1379860] | 67%
16 | Cl.c1ccc(Oc2ccc(Nc3ccnc4cc(-c5ccc(CN6CCNCC6)o5)ccc34)cc2)nc1 [GW567142] | 0%
17 | O=C(NCC1CC1)c1ccc(-c2cc(C(=O)NC3CC3)ccc2F)cc1 [GW810445] | 21%
18 | C[C@@H](Oc1cc(-n2cnc3cc(-c4cnn(C)c4)ccc32)sc1C(N)=O)c1ccccc1Cl [GSK580432] | 22%
19 | CC(C)c1nc(-c2cccc(NS(=O)(=O)c3ccccc3)c2)c(-c2ccnc(Nc3ccc4c(c3)CN(C)CC4)n2)s1 [GSK1649598] | 0%
20 | C[C@@H](Oc1cc(-n2cnc3ccc(-c4ccncc4)cc32)sc1C(N)=O)c1ccccc1Cl [GSK483724] | 8%
21 | CCn1c(-c2nonc2N)nc2cncc(CNC3CCNCC3)c21.Cl [SB-747651] | 30%
22 | CC(C)S(=O)(=O)N1CCN(Cc2ccc3c(c2)nc(NC(=O)c2ccsc2)n3C[C@H](O)c2ccccc2)CC1 [GW635815] | 0%
23 | COc1cc(Nc2nccc(N3CCC(NC(=O)c4cccc(C#N)c4)C3)n2)cc(OC)c1OC (stereo not shown) [GSK1379751] | 22%
24 | Cc1ccc(CC(=O)N2CCc3cc(-c4cn(C)c5ncnc(N)c45)ccc32)cc1 [GSK2634758] | 0%

System: CAMK1D
Conditions: concentration: 1 μM,replicates: in singlicate; n = 1

Row | Structure (SMILES) | %Inh
25 | CS(=O)c1ccc(-c2coc3ccc(-c4n[nH]c(=O)o4)cc23)cc1 (stereo not shown) | 0%
26 | O=C(Nc1cccc(Oc2ccc3nccn3n2)c1)Nc1cccc(C(F)(F)F)c1 | 12%
27 | CCNCC(Cc1ccccc1)NC(=O)c1cc(Br)c(-c2ccnc3[nH]ccc23)s1.Cl.Cl (stereo not shown) [GSK1383280] | 32%
28 | COC(=O)Nc1nc2cc(Oc3ccc(NC(=O)Nc4cc(C(F)(F)F)ccc4Cl)cc3)ccc2[nH]1.Cl [GW697465] | 13%
29 | COc1cc2nccc(Nc3ccc(Oc4ccccc4)cc3)c2cc1OC.Cl [GI261656] | 2%
30 | Cc1ccc2c(-c3ccnc(Nc4ccc(C(F)(F)F)cc4)n3)cnn2n1 [GW819776] | 0%
31 | O=C(Nc1ccccc1)c1cccc(Oc2ccc3nccn3n2)c1 | 0%
32 | C[C@@H](Oc1cc(-n2cnc3cc(-c4ccncc4)ccc32)sc1C(N)=O)c1ccccc1Cl [GSK479719] | 6%
33 | CS(=O)(=O)Nc1ccc(-c2ccnc3[nH]ccc23)cc1 [GSK993273] | 38%
34 | NC(=O)c1ccc(-c2cc3ncnc(SCC(=O)O)c3s2)cc1 | 5%
35 | CN(c1ccc2c(c1)nc(NCc1ccc(F)cc1)n2C)c1ccnc(Nc2ccc(CS(C)(=O)=O)cc2)n1.Cl [GW813244] | 0%
36 | Cn1ccc2ncnc(Oc3ccc(NC(=O)Nc4cccc(C(F)(F)F)c4)c(F)c3)c21 | 12%
37 | CCOC(=O)N1CCC(n2cnc(-c3ccc(F)cc3)c2-c2ccnc(N)n2)CC1 [SB-219952] | 3%
38 | Cc1cccc2c(-c3ccncc3)c(-c3ccc(F)cc3)nn12.Cl [GW461487] | 4%
39 | N#Cc1cccc(C(=O)NC2CCN(c3ccnc(Nc4ccc(F)cc4)n3)C2)c1 (stereo not shown) [GSK1379708] | 5%
40 | Cc1n[nH]c2cc(Nc3ccnc(Nc4cccc(CN5CCOCC5)c4)n3)ccc12 [GW682569] | 26%
41 | Cn1cc(-c2cccc3c(N)c(C(N)=O)nnc23)cn1 | 29%
42 | Nc1nccc(-c2ccc3c(N)n[nH]c3c2)n1 [GSK1034945] | 7%
43 | C[C@@H]1CNc2c(sc3ccc4nc(-c5ccc(O)cc5)ccc4c23)C(=O)N1 | 0%

Row | Structure (SMILES) | %Inh
44 | COc1cccc(C2=C(Nc3cccc(Cl)c3)C(=O)NC2=O)c1 [SB-341556] | 36%
45 | CCn1c(-c2nonc2N)nc2cncc(Br)c21 [SB-738004] | 15%
46 | COc1cc2c(Nc3ccc(NC(=O)c4ccccc4)cc3)ncnc2cc1OCCCN1CCOCC1 [GSK301329] | 35%
47 | O=C1NCCc2[nH]c(-c3ccncc3)cc21 | 11%
48 | Cc1ccc(Nc2ccnc(Nc3ccc4c(c3)CS(=O)(=O)C4)n2)cc1O.Cl [GW579362] | 38%
49 | O=C(Nc1n[nH]c2cc(-c3ccco3)ccc12)C1CC1 [SB-737447] | 0%
50 | CN(c1cccc(CNc2nc(Nc3ccc4c(c3)CC(=O)N4)ncc2C(F)(F)F)c1)S(C)(=O)=O | 14%
51 | Cc1ccc(C(=O)Nc2ccc(Oc3ccc4nc(NC(=O)C5CC5)cn4c3)c(F)c2)c(=O)n1-c1ccccc1 | 0%
52 | COC(=O)c1cccc(NC(=O)NC2CCN(c3ccnc(NCc4ccc(F)cc4)n3)CC2)c1 [GSK1379860] | 0%
53 | Cl.c1ccc(Oc2ccc(Nc3ccnc4cc(-c5ccc(CN6CCNCC6)o5)ccc34)cc2)nc1 [GW567142] | 20%
54 | O=C(NCC1CC1)c1ccc(-c2cc(C(=O)NC3CC3)ccc2F)cc1 [GW810445] | 0%
55 | C[C@@H](Oc1cc(-n2cnc3cc(-c4cnn(C)c4)ccc32)sc1C(N)=O)c1ccccc1Cl [GSK580432] | 31%
56 | CC(C)c1nc(-c2cccc(NS(=O)(=O)c3ccccc3)c2)c(-c2ccnc(Nc3ccc4c(c3)CN(C)CC4)n2)s1 [GSK1649598] | 42%
57 | C[C@@H](Oc1cc(-n2cnc3ccc(-c4ccncc4)cc32)sc1C(N)=O)c1ccccc1Cl [GSK483724] | 21%
58 | CCn1c(-c2nonc2N)nc2cncc(CNC3CCNCC3)c21.Cl [SB-747651] | 22%
59 | CC(C)S(=O)(=O)N1CCN(Cc2ccc3c(c2)nc(NC(=O)c2ccsc2)n3C[C@H](O)c2ccccc2)CC1 [GW635815] | 12%
60 | COc1cc(Nc2nccc(N3CCC(NC(=O)c4cccc(C#N)c4)C3)n2)cc(OC)c1OC (stereo not shown) [GSK1379751] | 0%
61 | Cc1ccc(CC(=O)N2CCc3cc(-c4cn(C)c5ncnc(N)c45)ccc32)cc1 [GSK2634758] | 19%
